Measurements from PubChem BioAssay AID652154 (Broad Institute, 2013).
In all, about 360,000 compounds went through this assay and about 4,200 (1.2%) were called active. Only a selection was taken, and actives are over-represented in it overall. Values without a mark were called inactive.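 Rule for the calls: active = mean replicate inhibition at least 60% with every replicate also reaching 60%; inconclusive = only one of the two criteria is met; inactive = mean below 60% and not all replicates reaching 60%.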

assay: inhibitors of PAX8-driven TPO luciferase reporter, primary screen, RMG-I cells, single concentration (AID 652154); conditions: SteadyGlo, 24 h, at 12.6 µM, hits give high values;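 note: luciferase light reporting Pax8 driven TPO promoter activity; plate controls were median of neutral control wells for no effect and mitoxantrone controls for full effect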

SMILES | inhibition
O=C(C[C@@H]1C=C[C@@H](NC(=O)c2cccnc2)[C@H](CO)O1)NCc1ccncn1 | 2.15%
CCCC#Cc1ccc2c(c1)O[C@H](CN(C)C(=O)CC)[C@@H](C)CN([C@H](C)CO)S2(=O)=O | -14.1%
C[C@@H]1CCCCO[C@@H](CN(C)Cc2ccccc2)[C@H](C)CN([C@H](C)CO)C(=O)c2cc(NS(=O)(=O)c3cccs3)ccc2O1 | 6.46%
CN(C)C=NC(=O)c1cccn1-c1ncc(C(F)(F)F)cc1Cl | 5.77%
CC(=O)c1ccc(S(=O)(=O)NCc2nnnn2-c2ccccc2)cc1 | 3.71%
O=C(N/N=C/c1ccccc1O)/C(=C/c1ccccc1)CCO | 8.09%
CCCCC(=O)NC(c1ccc(OC)c(OC)c1)c1ccc2cccnc2c1O (configuration not stated) | 78.7% (active)
COc1cccc(-c2ccc([C@@H]3[C@@H](CO)N(C(=O)c4ccccn4)[C@H]3C#N)cc2)c1 | -77.2%
O=C(c1ccc(F)cc1)N1CC(=O)N2[C@H](C1)[C@@H](c1ccc(C#CC3CC3)cc1)[C@@H]2CO | 27.2%
CO[C@@H]1CN(C)C(=O)c2cc(NC(=O)C3CC3)ccc2OC[C@H](C)N(CC2CC2)C[C@H]1C | 7.02%
O=C(C[C@H]1CC[C@@H]2[C@H](COC[C@H](O)CN2C(=O)c2ccc3c(c2)OCO3)O1)NC1CCC1 | -16.6%
CC(=O)N[C@@H]1CC[C@@H](CCNC(=O)C2CC2)O[C@H]1CO | 11.9%
O=C(c1ccccc1)N1C[C@@H]2[C@H](c3ccccc31)[C@@H](CO)N2Cc1cc(F)ccc1F | 28%
COc1cccc(-c2ccc3c(c2)[C@@H]2[C@@H](CCN2S(=O)(=O)C2=NC(C)C=N2)[C@@H](CO)N3C)c1 (some centres not stated) | 19.4%
CCNC(=O)C[C@H]1CC[C@@H]2[C@H](COC[C@H](O)CN2S(=O)(=O)c2ccc(Oc3ccccc3)cc2)O1 | -12.7%
O=C(C1CCCC1)N1CC(=O)N2[C@H](CO)[C@H](c3ccc(Br)cc3)[C@H]2C1 | -9.22%
C[C@H]1CN([C@@H](C)CO)C(=O)c2cc(NC(=O)Nc3ccccc3)ccc2O[C@H]1CN(C)C(=O)Nc1ccc(F)cc1 | -5.44%
C[C@@H]1CCCCO[C@@H](CN(C)C(=O)NC2CCCCC2)[C@H](C)CN([C@@H](C)CO)C(=O)c2cc(NC(=O)Nc3ccc(F)cc3)ccc2O1 | 17.7%
CCOC(=O)c1c(C)[nH]c(C)c1S(=O)(=O)NCCCc1ccco1 | -4.09%
C[C@@H]1CCCCO[C@@H](CN(C)Cc2ccc3c(c2)OCO3)[C@@H](C)CN([C@@H](C)CO)C(=O)c2cc(NC(=O)Nc3ccccc3)ccc2O1 | -0.474%
C[C@H](O)C#Cc1ccc2c(c1)O[C@H](CN(C)C)[C@@H](C)CN([C@H](C)CO)S2(=O)=O | -9.29%
Cc1cc(C)n2nc(SCC(N)=O)nc2n1 | -3.44%
COc1ccc(C(=O)Nc2cccc(S(C)(=O)=O)c2)cc1 | -14.4%

SMILES | inhibition
Cc1[nH]c2ccccc2c1C(=O)COC(=O)c1c(-c2ccccc2)noc1C | 20.4%
Cc1ccc(S(=O)(=O)Nc2cccc3c2O[C@H](CN(C)CC2CCCCC2)[C@H](C)CN([C@H](C)CO)C3=O)cc1 | -4.8%
COc1ccc2c3c([nH]c2c1)[C@H](CO)N(C(=O)Nc1ccc(F)cc1)CC31CCN(CC2CCOCC2)CC1 | 27.1%
Cn1cnc(CCNC(=O)C[C@H]2CC[C@@H]3[C@H](COC[C@@H](O)CN3C(=O)Nc3ccc(Cl)cc3)O2)c1 | -17.8%
COc1ccc(S(=O)(=O)N(C)C[C@H]2OCCCC[C@@H](C)Oc3ccc(NS(=O)(=O)c4ccc(C)cc4)cc3C(=O)N([C@@H](C)CO)C[C@@H]2C)cc1 | 36.3%
CC(=O)N1CCOc2ccc(S(=O)(=O)N3CCN(c4cccc(C(F)(F)F)c4)CC3)cc21 | 92.2% (active)
Cc1ccc(COc2ccc(/C=N/NC(=O)CN3CCCCC3)cc2)cc1 | -222%
COc1ccc(C(=NN)c2ccc(OC)cc2)cc1 | -68%
CO[C@@H]1CC[C@H]2CCOc3c(C#N)cccc3C(=O)N(C)C[C@@H](OC)[C@H](C)C(=O)N(C)C[C@@H]1O2 | -5.56%
Cc1cccc(CS(=O)(=O)c2ncc(Cl)c(C(=O)Nc3ccc(F)cc3)n2)c1 | 96.3% (active)
COc1cc(OC)cc(C(=O)N[C@H](C(=O)Nc2nc3ccccc3[nH]2)C(C)C)c1 | 81.6% (active)
Cc1noc(/C=C/N(C)C)c1S(=O)(=O)N1CCCC(C(=O)NCc2ccco2)C1 (configuration not stated) | 38.6%
CCS(=O)(=O)Nc1ccc2c(c1)C(=O)N(C)[C@H]1CC[C@H](CC(=O)N[C@@H]3CCN(Cc4ccccc4)C3)O[C@H]1CO2 | -7.99%
CN(C(=O)CCN1C(=O)/C(=C/c2ccccc2F)SC1=S)C1CCS(=O)(=O)C1 (configuration not stated) | 74.1% (active)
CCOc1ccc(C(CC(=O)O)n2cnnn2)cc1OC (configuration not stated) | 7.25%
CC1(C)CC(N2CCN(C(c3ccccc3)c3ccccc3)CC2)=CC(=[N+]2CCCCC2)C1 | 94.1% (active)
COc1ccc(S(=O)(=O)N2CCCCN3[C@H](C2)[C@H](c2ccc(C4=CCCC4)cc2)[C@@H]3CO)cc1 | 9.85%
Cc1ccc(S(=O)(=O)Nc2ccc3c(c2)C(=O)N([C@H](C)CO)C[C@H](C)[C@H](CN(C)S(=O)(=O)c2ccc(F)cc2)OCCCC[C@@H](C)O3)cc1 | -6.17%
CC[n+]1cc(C)ccc1/C=C/c1ccc(N(C)C)cc1 | 86.7% (active)
CCCNC(=O)N1[C@H](CNC(C)=O)[C@@H](c2ccc(C3=CCCC3)cc2)[C@@H]1CO | -5.47%
Cn1cnc(S(=O)(=O)N2C[C@@H](O)COC[C@@H]3O[C@H](CC(=O)NCc4ccc(F)cc4)CC[C@H]32)c1 | -3.38%
CCC(=O)Nc1ccc(Nc2nc(Cl)nc(Nc3ccc(NC(=O)CC)cc3)n2)cc1 | 1.45%
CSc1nc(-c2ccccc2)nc(C(Cl)Cl)n1 | 99.3% (active)

SMILES | inhibition
Cc1ccc(S(=O)(=O)Nc2ccc3c(c2)C(=O)N([C@@H](C)CO)C[C@@H](C)[C@H](CN(C)Cc2ccc(Cl)c(Cl)c2)OCCCC[C@@H](C)O3)cc1 | 75.8% (active)
C=CCn1c(COc2cccc3cccnc23)nnc1SCC(=O)OC | 21.9%
CN(Cc1cccs1)C(=O)CN1C(=O)c2ccccc2S1(=O)=O | -105%
COc1ccc(S(=O)(=O)Nc2ccc3c(c2)CC(=O)N([C@H](C)CO)C[C@H](C)[C@H](CN(C)Cc2ccc(C(F)(F)F)cc2)O3)cc1 | 7.06%
O=C(C[C@@H]1C[C@@H]2c3cc(NS(=O)(=O)c4ccc(F)cc4)ccc3O[C@@H]2[C@H](CO)O1)N1CCCCC1 | 9.01%
Cc1ccccc1-c1n[nH]c(=S)n1/N=C/c1ccc(-c2ccccc2Br)o1 | -5.71%
O=C(Cc1c[nH]c2ccccc12)N/N=C/c1cccc(F)c1 | 73.6% (active)
CC(C)NC(=O)Nc1ccc2c(c1)C(=O)N([C@@H](C)CO)C[C@@H](C)[C@@H](CN(C)C(=O)Nc1ccc(C(F)(F)F)cc1)OCCCC[C@H](C)O2 | -21.5%
C[C@H](O)C#Cc1ccc2c(c1)O[C@H](CN(C)Cc1cncnc1)[C@H](C)CN([C@@H](C)CO)S2(=O)=O | 19.4%
CCCC#Cc1ccc2c(c1)O[C@@H](CN(C)S(=O)(=O)c1cccc(OC)c1)[C@H](C)CN([C@@H](C)CO)S2(=O)=O | 60.4% (active)
C[C@@H]1CN([C@@H](C)CO)C(=O)c2cc(NC(=O)Nc3cccc4ccccc34)ccc2O[C@@H](C)CCCCO[C@H]1CN(C)Cc1ccccc1 | -1.82%
Cc1cc(C)n2nc(CNS(=O)(=O)c3c(F)c(F)c(F)c(F)c3F)nc2n1 | 85.5% (active)
O=C(O)c1cc(S(=O)(=O)N(Cc2ccccc2)c2cccc(C(F)(F)F)c2)ccc1Cl | -20%
O=C(Nc1ccc2c(c1)OCO2)N[C@@H]1CC[C@H](CC(=O)N2CCN(c3ccccc3)CC2)O[C@@H]1CO | -5.75%
COc1cc(/C=N/NC(=O)c2ccc(N3CCCC3=O)cc2)ccc1O | 86.3% (active)
C=C(C)Cn1c(N2CCCC2)nc2c1c(=O)[nH]c(=O)n2C | -3.4%
CN(C)C(=O)[C@@H]1[C@@H](CO)[C@@H]2Cn3c(cccc3=O)[C@@H]2N1C(=O)C1CCC1 | -6.21%
CCCc1cn(CC[C@H]2CC[C@@H](NS(=O)(=O)c3ccccc3Cl)[C@@H](CO)O2)nn1 | -2.22%
C[C@@H]1CCCCO[C@@H](CN(C)C(=O)Nc2ccc(C(F)(F)F)cc2)[C@H](C)CN([C@H](C)CO)C(=O)c2cc(NC(=O)c3ccccc3)ccc2O1 | -6.62%
O=C(N[C@H]1CC[C@@H](CCn2cc(Cc3ccccc3)nn2)O[C@H]1CO)c1cnccn1 | -16.7%
O=C(C[C@H]1C=C[C@H](NC(=O)Nc2ccccc2F)[C@@H](CO)O1)NCc1ccc(Cl)cc1 | -8.13%
